High-throughput results (PubChem)
Efflux pump mplx – inhibitors of Candida antifungal efflux pumps expressed in yeast. S. cerevisiae Candida pump triplex, Nile Red efflux. inhibition, % at 10 µM. 330,000 tested, 0.44% active;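 active means plate passing quality check with inhibition over a set limit, or well fluorescence over plate mean plus 4 SD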;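 further: Nile Red retained in pooled yeast measured as flow cytometry median fluorescence; 0% = buffer negative control and 100% = Enniatin B positive control; higher means more Nile Red kept so more efflux inhibition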
SUMO Mot1 rescue – inhibitors of SUMOylation pathway: yeast Mot1-301 growth rescue | growth rescue, % at 18.8 µM | 320,000 tested, 1% active | AID 2716 | S. cerevisiae Mot1-301 growth rescue, ATP luminescence, 38.5C; percent above DMSO median, 100 means doubled;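 active means every valid replicate shows activation above 250% relative to neutral control wells; inactive means the rest, any valid replicate at or below 250%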;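 further: OY570 slx delta 5 strain wells were the positive control but not used for scaling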
sPLA2-III inh – Inhibits HGIII-sPLA2 liposome hydrolysis, primary screen. Q9NZ20. QFRET BODIPY PC-A2 liposome hydrolysis, fluorescence. inhibition, % at 12.2 µM. 370,000 tested, 0.56% active. AID 743126;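 active means inhibition above mean plus 3 SD of compounds lying within the high and low control bounds, cut at about 19% in these data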;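 further: 0% = median of test compound wells and 100% = no enzyme DMSO wells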
Target sequence (Q9NZ20 whole entry, looked up): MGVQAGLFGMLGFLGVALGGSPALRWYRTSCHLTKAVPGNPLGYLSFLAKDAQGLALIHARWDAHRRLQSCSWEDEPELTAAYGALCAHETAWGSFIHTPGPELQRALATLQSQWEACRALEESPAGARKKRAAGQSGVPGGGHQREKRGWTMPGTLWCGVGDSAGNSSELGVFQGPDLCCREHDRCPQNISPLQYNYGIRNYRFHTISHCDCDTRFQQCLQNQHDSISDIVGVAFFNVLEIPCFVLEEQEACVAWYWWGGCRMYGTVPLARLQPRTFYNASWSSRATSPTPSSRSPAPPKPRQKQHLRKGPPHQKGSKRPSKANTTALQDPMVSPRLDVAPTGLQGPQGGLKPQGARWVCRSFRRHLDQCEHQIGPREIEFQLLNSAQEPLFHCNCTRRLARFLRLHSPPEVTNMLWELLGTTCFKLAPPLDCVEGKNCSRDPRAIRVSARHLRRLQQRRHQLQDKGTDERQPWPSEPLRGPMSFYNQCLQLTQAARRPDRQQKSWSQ
SKN-1 block – blocks SKN-1 activity in C. elegans | C. elegans VP596 Pgst-4::GFP/RFP ratio, acrylamide-induced, 24 h | inhibition, % at 21.8 µM | 360,000 tested, 0.49% active;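 active means interference check ratio from 0.5 to 1.5 plus GFP to RFP signal ratio inhibition reaching or exceeding a fixed threshold, cut at about 30% in these data, passing the limit was not always enough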
* = called active by the depositor. In the library only some 2.2% were active in any assay of this set; here they are far more common.

What do the screens show for `O=C(N[C@@H](Cc1cccnc1)C(=O)N1CCC[C@H]1C(=O)NCc1ccccc1)c1ccccc1`?
sPLA2-III inh: 4.4

Results for COCCN1C(=O)[C@H]2C[C@@]13O[C@H](c1ccccn1)N=C3CC1c3ccccc3C[C@@]12C (some centres undefined) ?
sPLA2-III inh: 11.0

Results for Cc1ccc2c(c1)N(CCCC(=O)N(C)Cc1ccccc1F)C(=O)CO2 ?
sPLA2-III inh: -1.9

Results for O=C(N/N=C/C(Br)=C\c1ccccc1)c1cccs1 ?
Efflux pump mplx: -0.1; SUMO Mot1 rescue: 299.5*; sPLA2-III inh: -7.8; SKN-1 block: 9.6

What do the screens show for `Cc1cccc(OCCCC(=O)Nc2ccc(N(C)C)cc2)c1`?
Efflux pump mplx: 0.5; SUMO Mot1 rescue: 37.5; sPLA2-III inh: 10.2; SKN-1 block: 1.6

Results for CN(C(=O)c1cccc(NC(=O)c2ccco2)c1)c1ccccc1 ?
Efflux pump mplx: 0.1; SUMO Mot1 rescue: 8.7; sPLA2-III inh: 10.3; SKN-1 block: 7.5

What do the screens show for `COc1ccc(C2CC(c3ccccc3)Nc3nc(NS(C)(=O)=O)nn32)cc1` (centres undefined)?
Efflux pump mplx: -0.1; SUMO Mot1 rescue: -0.3; sPLA2-III inh: 11.2; SKN-1 block: 9.5

Results for Oc1ccccc1N1CCN(c2nnnn2-c2ccccc2)CC1 ?
Efflux pump mplx: -0.1; SUMO Mot1 rescue: 439.0*; sPLA2-III inh: 4.5; SKN-1 block: 5.5

How did CC1=C(C#N)c2nc(N)c(C#N)c(C)c2/C1=C\c1ccc(-c2ccccc2C(=O)O)o1 do in these assays?
sPLA2-III inh: -13.0; SKN-1 block: 43.4*

What do the screens show for `COc1cc(N=c2c([N+](=O)[O-])nn(-c3ccc4c(c3)OCCO4)n2O)cc(OC)c1`?
Efflux pump mplx: -0.1; SUMO Mot1 rescue: 274.1*; sPLA2-III inh: -7.3; SKN-1 block: 9.0

What do the screens show for `CCN(CC(=O)Nc1ccc(OC)cc1)CC(=O)Nc1ccc(Br)cc1F`?
Efflux pump mplx: 0.0; SUMO Mot1 rescue: -0.9; sPLA2-III inh: -15.2; SKN-1 block: -11.0

What do the screens show for `COc1ccc(/C=C(\NC(=O)c2ccccc2)C(=O)NCc2cccnc2)cc1`?
Efflux pump mplx: 0.0; SUMO Mot1 rescue: 269.9*; sPLA2-III inh: 1.3; SKN-1 block: 0.7

Results for CCCCCCCn1c(=N)n(CC(=O)c2ccco2)c2ccccc21 ?
Efflux pump mplx: 0.2; SUMO Mot1 rescue: 514.1*; sPLA2-III inh: -26.4; SKN-1 block: 11.7

How did O=c1[nH]c2cc(Cl)c(Br)cc2o1 do in these assays?
sPLA2-III inh: -3.4; SKN-1 block: 35.4*

How did CN(C)c1ccnc(Oc2ccc(C(C)(C)C)cc2)c1C#N do in these assays?
Efflux pump mplx: 0.1; SUMO Mot1 rescue: 355.6*; sPLA2-III inh: -8.9; SKN-1 block: 16.8

What do the screens show for `CN(Cc1cc([N+](=O)[O-])c2cccnc2c1O)C1CCCCC1`?
Efflux pump mplx: 8.2*; SUMO Mot1 rescue: 2.1

Results for O=C(NCCO)C1(C(=O)C2CC2)CC(c2ccccn2)=NO1 (centres undefined) ?
sPLA2-III inh: 6.2

How did COc1ccccc1NC(=O)Cn1cnc2sc(C)c(S(=O)(=O)N3CCCCC3)c2c1=O do in these assays?
Efflux pump mplx: 0.1; SUMO Mot1 rescue: 80.1; sPLA2-III inh: 10.8; SKN-1 block: -5.7

How did CC(NC(=O)c1cc(COc2ccccc2)on1)c1nccs1 (centres undefined) do in these assays?
Efflux pump mplx: -0.1; SUMO Mot1 rescue: -4.2; sPLA2-III inh: 0.0; SKN-1 block: 35.5*

How did O/C=c1\ccc2cccc3nc(C(F)(F)F)nc1c23 do in these assays?
Efflux pump mplx: 3.0*; SUMO Mot1 rescue: 104.2; sPLA2-III inh: 15.8; SKN-1 block: 32.0

Results for CCOC(=O)c1ccc(Nc2nc(C)cc(C)n2)cc1 ?
Efflux pump mplx: -0.1; SUMO Mot1 rescue: -8.7; sPLA2-III inh: 3.6; SKN-1 block: -1.3

How did CCCCCN(C(=O)CCC(=O)OCC(=O)N1CCCCC1C)c1c(N)n(CCCC)c(=O)[nH]c1=O (centres undefined) do in these assays?
Efflux pump mplx: 0.7; SUMO Mot1 rescue: 5.1; sPLA2-III inh: 7.7; SKN-1 block: 8.2

Results for COc1ccc(NCc2ccc([N+](=O)[O-])s2)cc1 ?
Efflux pump mplx: 0.0; SUMO Mot1 rescue: 58.8; sPLA2-III inh: 9.4; SKN-1 block: 2.6

Results for Cn1c(SCC(=O)Nc2ccccc2-c2ccccc2)nnc1-c1cnccn1 ?
sPLA2-III inh: 6.6

What do the screens show for `COc1ccc(CN2C(=O)C(CC(=O)NCCCN(C)C)CC(C(=O)N(C)C)=C2C)cc1` (centres undefined)?
sPLA2-III inh: 9.0; SKN-1 block: 3.1

Results for O=S(=O)(c1ccc(F)cc1)n1ccc(-c2cccc(OCc3c(F)cccc3Cl)c2)n1 ?
Efflux pump mplx: 0.3; sPLA2-III inh: 2.2; SKN-1 block: 41.9*

Results for CC1=C(C(=O)OCC2CCCO2)C(c2ccccc2OC(C)C)C2=C(CC(c3ccco3)CC2=O)N1 (centres undefined) ?
Efflux pump mplx: 0.1; SUMO Mot1 rescue: 0.9; sPLA2-III inh: -0.6; SKN-1 block: 40.5*

Results for COc1ccc(CNCCC(c2ccc(OC)cc2)c2ccccc2OC)cc1 (centres undefined) ?
Efflux pump mplx: 0.0; SUMO Mot1 rescue: 32.5; sPLA2-III inh: 5.2; SKN-1 block: 37.5*

How did Fc1ccccc1-c1ccc(/C=N/Nc2nc3ccccc3[nH]2)o1 do in these assays?
Efflux pump mplx: 0.0; SUMO Mot1 rescue: 17.1; sPLA2-III inh: 30.0*; SKN-1 block: 1.5

How did COc1ccc(C(=O)Nc2cccc3nc(C)ccc23)cc1OC do in these assays?
Efflux pump mplx: -0.1; SUMO Mot1 rescue: 548.7*; sPLA2-III inh: 9.9; SKN-1 block: 15.9

Results for C=CCN1C(=O)[C@@H](CC(=O)N2CCN(C(=O)OCC)CC2)[C@]2(C(=O)OC)CCCCC=C12 ?
sPLA2-III inh: 5.2

What do the screens show for `CC(C)=CC(=O)N1CCCC(N2CCN(c3ccccc3C)CC2)C1` (centres undefined)?
Efflux pump mplx: 0.0; SUMO Mot1 rescue: -8.6; sPLA2-III inh: 0.9; SKN-1 block: 32.2

Results for OCC#CCSc1nnc(-c2ccncc2)o1 ?
Efflux pump mplx: 0.1; SUMO Mot1 rescue: -19.2; sPLA2-III inh: 2.1; SKN-1 block: -8.1

How did CCC1Nc2ncnc(N3CCN(c4ccccc4)CC3)c2N(Cc2ccc(C)cc2)C1=O (centres undefined) do in these assays?
Efflux pump mplx: 0.2; SUMO Mot1 rescue: -7.7; sPLA2-III inh: -0.7; SKN-1 block: 19.4

What do the screens show for `Cc1ccc(-c2nnn(CC(=O)NCC3CC3)n2)o1`?
Efflux pump mplx: 0.1; SUMO Mot1 rescue: -10.8; sPLA2-III inh: 0.4; SKN-1 block: -7.3

How did Cc1ccc(-c2nnn(CC(=O)NCC3COCCO3)n2)o1 (centres undefined) do in these assays?
Efflux pump mplx: 0.1; SUMO Mot1 rescue: 1.0; sPLA2-III inh: 5.4; SKN-1 block: 41.7*

Results for O=C(Cc1ccccc1)N[C@@H]1c2ccccc2CC[C@@H]1OCc1ccccc1 ?
Efflux pump mplx: -0.2; sPLA2-III inh: 2.8; SKN-1 block: -10.2

Results for Cc1ccc(S(=O)(=O)NCCCCC(NC(=O)OC(C)(C)C)C(=O)O)cc1 (centres undefined) (tested in a mixture with another compound) ?
Efflux pump mplx: -0.1; SUMO Mot1 rescue: -2.7; sPLA2-III inh: 2.5; SKN-1 block: 35.1*

Results for CCC1(C)Cc2c(C#N)c(N)sc(=S)c2CO1 (centres undefined) ?
Efflux pump mplx: -0.2; SUMO Mot1 rescue: -14.4; sPLA2-III inh: 5.1; SKN-1 block: 45.5*

How did COc1ccc(CCNC(=S)N2CCN(S(=O)(=O)c3cccc(F)c3)CC2)cc1 do in these assays?
Efflux pump mplx: 0.0; SUMO Mot1 rescue: 350.6*; sPLA2-III inh: 14.5; SKN-1 block: 7.9
